Assay results: PubChem BioAssay (NCATS)
Results filed as inconclusive are left out. Where a call stands in place of a potency, no number is given. Active and inactive are the calls of the source. Unless noted, the call rests on the fitted dose curve; in most records, active means well fitted curve in the direction sought with a large enough effect; inconclusive means small, poorly fitted or top-dose-only effect, or another doubt; inactive means no such curve, though single readings can be large; an effect the other way counts as inactive or inconclusive.

What was measured:
[1] = target: ATP-dependent 6-phosphofructokinase (Trypanosoma brucei brucei) (UniProt O15648); assay: qHTS Assay to Find Inhibitors of T. brucei phosphofructokinase: hit validation (AID 492961);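 further: luminescence reports ADP formed as PFK phosphorylates fructose-6-phosphate with ATP; series mostly up to about 51 µM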
How it was run: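 Inhibition of parasite PFK is measured as reduced ADP formation, quantified via luciferase after ATP depletion. Assay used 0.1 mM ATP, 0.5 mM F6P, 1.25 nM enzyme, 45 min incubation.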

[2] = Validation screen for small molecules that induce genotoxicity in human embryonic kidney (HEK293T) cells expressing luciferase-tagged ELG1 (AID 493106)
How it was run: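 HEK293T cells expressing luciferase-tagged ELG1 were exposed to compound or DMSO vehicle for 16 hr at 37 °C, 5% CO2. Genotoxic stress raises ELG1 levels, so increased luciferase signal after ONE-Glo addition and 30 min at room temperature marks hits.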

[3] = Nrf2 qHTS screen for inhibitors: Validation (AID 493153; active means well fitted inhibition curve with a large enough effect in the main read-out, with a control signal flat, not every such curve was filed as active); settings: Potency: luciferase luminescence; viability change: measured here: cytotoxicity max response
How it was run: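 A549 cells carrying an ARE-driven firefly luciferase reporter, in 5% FBS OPTI-MEM, were treated with compounds in concentration-response for 18-24 h at 37°C. Viability was read by CellTiter-Fluor fluorescence, then Nrf2 activity by luciferase luminescence.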

[4] = qHTS for Inhibitors of Cell Surface uPA Generation: Validation Assay (AID 493164);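 further: RAW 264.7 macrophage cells exposed to compound for 18 h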
How it was run: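 RAW 264.7, 4000 cells/well, o/n plating; cpd 7-pt 1:5 dilution 2.45 nM–38.3 uM final; 18 h, 37 C/5% CO2; ATP-Lite, 5 s luminescence exposure.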

[5] = target: Peptidyl-prolyl cis-trans isomerase NIMA-interacting 1 (Homo sapiens) (UniProt Q13526); assay: qHTS Validation Assay to Find Inhibitors of Pin1 (AID 504536; active means well fitted inhibition curve with a large enough effect in the polarisation, with a control signal flat, not every such curve was filed as active; the % refers to the polarisation)
How it was run: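 Fluorescence polarization competition: compounds (titration) displace HiFluor-488-labeled Pin1-1b peptide from Pin1 (0.3 uM final) in pH 7.5 HEPES buffer with DTT, 10 min at room temperature; %Activity normalized to no-enzyme wells, curves fitted.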

[6] = target: Phosphoglycerate kinase, glycosomal (Trypanosoma brucei brucei) (UniProt P07378); assay: qHTS Validation Assay to Find Inhibitors of Phosphoglycerate Kinase (AID 504547)
How it was run: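 PGK activity was coupled to GAPDH (100nM final), which generates the unstable substrate 1,3-bisphosphoglycerate in-well. Reactions ran 60 minutes at room temperature in 100mM TEA pH 7.6, 5mM MgCl2, 0.01% Tween-20, then Kinase-Glo Plus luminescence was read.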

[7] = target: phosphoglycerate mutase (Leishmania major) (UniProt Q4Q090); assay: qHTS Validation Assay to Find Inhibitors of Phosphoglycerate Mutase (AID 504548);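 further: end-point luminescence from Kinase-GloPlus after the PGAM reaction; series mostly up to about 58 µM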
How it was run: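 Inhibition of L. major PGAM was assessed by Kinase-GloPlus luminescence following a 45-minute room-temperature reaction with enzyme at 1.25nM final.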

[8] = target: Ubiquitin carboxyl-terminal hydrolase 1 (Homo sapiens) (UniProt O94782); assay: Inhibitors of USP1/UAF1: Pilot qHTS (AID 504865);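 further: rhodamine fluorescence freed from ubiquitin-rhodamine substrate followed over time; top concentration of the series differs between compounds; nearly all actives have a fitted effect of over 35% in size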
How it was run: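 USP1/UAF1 complex (1nM) preincubated with compound 15 min at room temperature, then Ub-Rho substrate (150nM final) added. Fluorescence read kinetically at 480/540 nm, 6 reads every 60 seconds. Buffer: 50mM HEPES pH 7.8, 0.5mM EDTA, 0.1 mg/ml BSA, 1mM TCEP, 0.01% Tween-20.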

[9] = qHTS for Inhibitors of ATXN expression: Validation of Cytotoxic Assay (AID 588349)
How it was run: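 HEK293 cells were dosed with titrated compounds for 72 hr at 37 degrees C. Viability was read by CellTiter Glo luminescence, with intracellular ATP as the marker of cell survival.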

[10] = qHTS for Inhibitors of ATXN expression: Validation (AID 588378); further: series mostly up to about 57 µM; nearly all actives have a fitted effect of over 75% in size
How it was run: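 Luminescence from an ATXN2-FFLuc reporter in HEK293 cells served as read-out after 24 h compound treatment at 37 degrees C; CellTiter-Fluor fluorescence was recorded first to assess viability.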

[11] = target: ATPase family AAA domain-containing protein 5 (Homo sapiens) (UniProt Q96QE3); assay: Validation screen for small molecules that inhibit ELG1-dependent DNA repair in human embryonic kidney (HEK293T) cells expressing luciferase-tagged ELG1 (AID 493107); further: nearly all actives have a fitted effect of over 70% in size; further: potency means the concentration at half of the fitted maximal effect
How it was run: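 HEK293T cells expressing luciferase-tagged ELG1 were co-treated with 5-fluorouridine and compound or DMSO for 16 hr at 37 °C, 5% CO2. Luciferase activity was then read with ONE-Glo after 30 min at room temperature; suppressed signal indicates blocked ELG1 function.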

[12] = target: Galactokinase (Homo sapiens) (UniProt P51570); assay: qHTS Validation Assay for Inhibitors of Human Galactokinase (GALK) (AID 493189)
How it was run: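 GALK (5 nM) with 35 uM ATP and 100 uM galactose in HEPES pH8.0, MgCl2, NaCl, DTT, BSA; 1 h at room temperature. Residual ATP read by Kinase-Glo Plus luminescence after 10 min.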

[13] = target: DNA dC->dU-editing enzyme APOBEC-3G (Homo sapiens) (UniProt Q9HC16); assay: qHTS for inhibitors of Vif-A3G interactions: Validation (AID 588379)
How it was run: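 HeLa cells stably expressing Vif and A3G-eYFP, 700 cells/well, incubated overnight at 37 deg C, then exposed to compound overnight at 37 deg C. Inhibition of Vif-mediated degradation read as increased yellow fluorescence (Ex 488/Em 500-530) by laser-scanning cytometry.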

[14] = Validation screen for small molecules that induce DNA re-replication in SW480 colon adenocarcinoma cells (AID 504364)
How it was run: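 SW480 cells seeded at 250 per well were exposed to compound or DMSO for 48 hr at 37 C, 5% CO2, then stained with Hoechst for 40 min. DNA content per nucleus was imaged (405 nm ex, 500-530 nm em).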

[15] = target: Thyrotropin-releasing hormone receptor (Homo sapiens) (UniProt P34981); assay: qHTS for Small Molecule Agonists and Allosteric Enhancers of Human TRH Receptor: Validation Screen for Agonists (AID 493127;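 active means calcium activation more than 3 SD above the typical response in the agonist read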;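 further: intracellular calcium rise by fluo-8 fluorescence before TRH EC20 addition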); settings: TRH receptor agonist cell assay; at 2 µM; stronger effect = higher value
How it was run: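 TRHR-expressing cells were plated overnight in serum-containing medium, then loaded with fluo-8 calcium dye at room temperature for 30 min–1.5 h. After a 10 s baseline, compound was pin-transferred and calcium fluorescence (ex 480/em 530) read kinetically for agonist response.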

[16] = target: Estrogen receptor (Homo sapiens) (UniProt P03372); assay: qHTS assay for small molecule antagonists of estrogen receptor alpha signaling (AID 588513; active means well fitted curve in the direction sought with a large enough effect in the signal ratio, with a control signal flat, not every such curve was filed as active; the % refers to the signal ratio)
How it was run: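 ER-alpha-UAS-bla GripTite HEK 293 cells in medium with 2% charcoal/dextran-treated FBS were preincubated 4 h at 37 C, dosed with compound (1:2 titration), stimulated with 0.5nM 17-beta-estradiol for 18 h, then read by CCF4 beta-lactamase fluorescence.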

[17] = target: Estrogen receptor (Homo sapiens) (UniProt P03372); assay: qHTS assay for small molecule agonists of estrogen receptor alpha signaling (AID 588514; calls by dose curve; further: nearly all actives have a fitted effect of over 70% in size)
How it was run: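 ER-alpha-UAS-bla GripTite HEK 293 cells in medium with 2% charcoal/dextran-treated FBS were treated with compound titrations at 37 C for 18 hrs; beta-lactamase reporter read by CCF4 fluorescence after 2 hrs at RT.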

[18] = target: Bile acid receptor (Homo sapiens) (UniProt Q96RI1); assay: qHTS assay for small molecule antagonists of farnesoid X receptor signaling (AID 588526; calls by dose curve)
How it was run: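 Antagonist mode: titrated compounds tested against chenodeoxycholic acid stimulation (normalized to 50 uM CDCA and DMSO) in GeneBLAzer HEK293T cells for 16 h. Beta-lactamase read by CCF4 fluorescence; IC50 from Hill fits.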

Sequence of ATPase family AAA domain-containing protein 5 (Homo sapiens) (Q96QE3 whole entry, looked up, the tested form may be a part): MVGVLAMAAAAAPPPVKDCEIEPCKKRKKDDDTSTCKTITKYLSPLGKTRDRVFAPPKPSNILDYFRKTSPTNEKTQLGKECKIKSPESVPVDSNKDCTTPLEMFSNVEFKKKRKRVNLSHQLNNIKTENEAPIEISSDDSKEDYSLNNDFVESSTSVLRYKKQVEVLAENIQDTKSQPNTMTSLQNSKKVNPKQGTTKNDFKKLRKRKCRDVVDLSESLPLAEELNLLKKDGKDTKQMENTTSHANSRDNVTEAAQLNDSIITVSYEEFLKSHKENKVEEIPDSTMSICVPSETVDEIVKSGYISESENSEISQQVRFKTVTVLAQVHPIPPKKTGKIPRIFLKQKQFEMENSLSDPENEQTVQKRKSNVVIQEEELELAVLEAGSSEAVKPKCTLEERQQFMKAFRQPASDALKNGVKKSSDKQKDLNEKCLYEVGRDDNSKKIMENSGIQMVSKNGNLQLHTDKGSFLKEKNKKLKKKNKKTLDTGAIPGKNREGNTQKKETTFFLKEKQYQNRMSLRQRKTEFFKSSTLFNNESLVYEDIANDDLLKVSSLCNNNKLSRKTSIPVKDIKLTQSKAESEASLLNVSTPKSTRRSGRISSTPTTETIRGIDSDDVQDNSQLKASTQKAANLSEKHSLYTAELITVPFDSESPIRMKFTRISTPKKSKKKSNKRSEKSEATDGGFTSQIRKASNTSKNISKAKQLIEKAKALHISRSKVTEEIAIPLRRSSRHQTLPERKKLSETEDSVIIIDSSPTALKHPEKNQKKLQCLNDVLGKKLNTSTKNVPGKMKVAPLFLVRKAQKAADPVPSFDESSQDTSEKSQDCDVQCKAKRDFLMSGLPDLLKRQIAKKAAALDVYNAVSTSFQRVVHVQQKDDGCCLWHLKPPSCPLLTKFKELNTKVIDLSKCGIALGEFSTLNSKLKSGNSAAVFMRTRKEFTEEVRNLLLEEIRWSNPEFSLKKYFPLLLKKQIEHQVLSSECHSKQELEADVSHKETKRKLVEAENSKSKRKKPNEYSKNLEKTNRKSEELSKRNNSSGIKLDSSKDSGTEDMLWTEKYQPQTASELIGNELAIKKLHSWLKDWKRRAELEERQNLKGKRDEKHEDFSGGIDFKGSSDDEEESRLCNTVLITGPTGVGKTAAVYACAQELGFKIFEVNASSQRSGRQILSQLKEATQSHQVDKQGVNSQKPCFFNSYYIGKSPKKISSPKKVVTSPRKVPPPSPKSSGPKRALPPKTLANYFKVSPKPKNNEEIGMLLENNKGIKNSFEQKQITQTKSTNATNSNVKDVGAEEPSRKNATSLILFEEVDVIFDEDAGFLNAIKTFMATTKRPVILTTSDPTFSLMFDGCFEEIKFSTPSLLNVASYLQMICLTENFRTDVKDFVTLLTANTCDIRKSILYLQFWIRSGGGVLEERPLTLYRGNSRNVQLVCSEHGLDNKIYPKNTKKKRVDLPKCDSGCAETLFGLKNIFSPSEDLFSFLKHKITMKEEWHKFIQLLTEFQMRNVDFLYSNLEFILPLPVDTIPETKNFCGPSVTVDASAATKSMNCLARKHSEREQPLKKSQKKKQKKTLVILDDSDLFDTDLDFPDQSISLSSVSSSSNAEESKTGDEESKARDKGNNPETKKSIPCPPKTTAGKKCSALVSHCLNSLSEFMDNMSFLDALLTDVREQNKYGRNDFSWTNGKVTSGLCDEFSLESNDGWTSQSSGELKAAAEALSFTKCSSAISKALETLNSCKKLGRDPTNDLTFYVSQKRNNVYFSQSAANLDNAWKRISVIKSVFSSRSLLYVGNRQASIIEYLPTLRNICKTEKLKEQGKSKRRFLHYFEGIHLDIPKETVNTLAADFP
Sequence of DNA dC->dU-editing enzyme APOBEC-3G (Homo sapiens) (Q9HC16 whole entry, looked up): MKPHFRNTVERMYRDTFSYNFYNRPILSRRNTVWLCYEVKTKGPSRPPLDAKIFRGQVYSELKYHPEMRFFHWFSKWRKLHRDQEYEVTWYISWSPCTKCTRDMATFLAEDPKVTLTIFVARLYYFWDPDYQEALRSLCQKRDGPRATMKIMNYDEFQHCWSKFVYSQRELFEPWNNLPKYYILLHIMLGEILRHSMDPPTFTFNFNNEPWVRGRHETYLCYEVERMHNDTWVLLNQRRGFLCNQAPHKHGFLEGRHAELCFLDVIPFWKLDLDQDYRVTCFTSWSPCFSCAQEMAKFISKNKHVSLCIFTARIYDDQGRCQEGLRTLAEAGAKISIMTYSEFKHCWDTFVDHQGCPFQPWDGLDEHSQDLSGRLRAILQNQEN
Sequence of Thyrotropin-releasing hormone receptor (Homo sapiens) (P34981 whole entry, looked up): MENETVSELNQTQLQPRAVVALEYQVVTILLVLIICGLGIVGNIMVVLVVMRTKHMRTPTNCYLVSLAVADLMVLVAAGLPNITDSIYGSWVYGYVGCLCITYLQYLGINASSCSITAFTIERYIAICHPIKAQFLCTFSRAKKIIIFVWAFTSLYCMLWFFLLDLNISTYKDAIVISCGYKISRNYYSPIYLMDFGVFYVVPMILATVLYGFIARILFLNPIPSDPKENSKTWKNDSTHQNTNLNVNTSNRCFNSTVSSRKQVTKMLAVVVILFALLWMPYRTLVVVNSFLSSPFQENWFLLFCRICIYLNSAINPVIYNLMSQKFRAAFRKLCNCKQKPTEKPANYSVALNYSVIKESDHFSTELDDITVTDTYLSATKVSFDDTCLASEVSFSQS
Sequence of phosphoglycerate mutase (Leishmania major) (Q4Q090 1-553): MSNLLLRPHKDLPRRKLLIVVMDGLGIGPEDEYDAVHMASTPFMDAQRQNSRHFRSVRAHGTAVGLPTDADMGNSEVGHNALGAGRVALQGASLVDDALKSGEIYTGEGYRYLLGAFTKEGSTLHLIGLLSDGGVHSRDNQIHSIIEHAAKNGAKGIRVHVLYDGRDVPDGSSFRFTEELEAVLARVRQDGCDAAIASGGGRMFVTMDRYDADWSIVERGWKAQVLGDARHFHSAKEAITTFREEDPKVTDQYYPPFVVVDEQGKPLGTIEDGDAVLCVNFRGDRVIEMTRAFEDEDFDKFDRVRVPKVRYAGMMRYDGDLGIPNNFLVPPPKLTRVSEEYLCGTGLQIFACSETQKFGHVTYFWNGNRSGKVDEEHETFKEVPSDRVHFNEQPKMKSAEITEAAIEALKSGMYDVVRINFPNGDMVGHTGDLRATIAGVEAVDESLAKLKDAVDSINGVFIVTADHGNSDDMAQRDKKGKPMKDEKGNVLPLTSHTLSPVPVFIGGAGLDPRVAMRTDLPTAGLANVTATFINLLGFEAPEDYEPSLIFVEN
Sequence of Galactokinase (Homo sapiens) (P51570 whole entry, looked up): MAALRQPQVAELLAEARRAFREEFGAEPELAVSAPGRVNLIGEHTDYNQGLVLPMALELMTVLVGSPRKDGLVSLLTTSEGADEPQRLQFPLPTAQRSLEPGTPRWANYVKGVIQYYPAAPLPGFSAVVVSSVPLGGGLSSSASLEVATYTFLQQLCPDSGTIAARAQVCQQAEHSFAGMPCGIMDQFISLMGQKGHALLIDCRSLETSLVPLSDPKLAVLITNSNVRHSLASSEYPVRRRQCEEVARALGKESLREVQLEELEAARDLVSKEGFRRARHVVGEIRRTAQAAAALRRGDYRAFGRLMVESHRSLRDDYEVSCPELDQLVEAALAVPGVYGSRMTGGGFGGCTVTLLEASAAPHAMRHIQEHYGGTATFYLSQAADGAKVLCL
Sequence of Peptidyl-prolyl cis-trans isomerase NIMA-interacting 1 (Homo sapiens) (Q13526 whole entry, looked up): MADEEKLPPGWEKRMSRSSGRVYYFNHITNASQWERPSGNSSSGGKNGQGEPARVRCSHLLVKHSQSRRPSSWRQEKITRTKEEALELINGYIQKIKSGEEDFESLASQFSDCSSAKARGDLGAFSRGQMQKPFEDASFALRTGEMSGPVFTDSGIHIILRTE
Sequence of ATP-dependent 6-phosphofructokinase (Trypanosoma brucei brucei) (O15648 whole entry, looked up): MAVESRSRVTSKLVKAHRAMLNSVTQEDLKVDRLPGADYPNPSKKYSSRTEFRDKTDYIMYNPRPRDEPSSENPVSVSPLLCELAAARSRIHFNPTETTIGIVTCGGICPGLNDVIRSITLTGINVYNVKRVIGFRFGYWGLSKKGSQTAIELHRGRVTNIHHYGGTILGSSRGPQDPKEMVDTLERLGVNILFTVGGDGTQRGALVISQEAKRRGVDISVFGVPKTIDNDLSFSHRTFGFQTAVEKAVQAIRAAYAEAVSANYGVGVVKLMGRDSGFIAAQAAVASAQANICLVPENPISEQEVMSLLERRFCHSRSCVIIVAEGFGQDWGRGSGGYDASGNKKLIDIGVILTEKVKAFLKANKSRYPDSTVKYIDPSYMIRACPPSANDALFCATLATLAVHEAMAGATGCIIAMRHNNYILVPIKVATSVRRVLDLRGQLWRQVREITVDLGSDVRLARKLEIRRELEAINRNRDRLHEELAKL
Sequence of Phosphoglycerate kinase, glycosomal (Trypanosoma brucei brucei) (P07378 whole entry, looked up): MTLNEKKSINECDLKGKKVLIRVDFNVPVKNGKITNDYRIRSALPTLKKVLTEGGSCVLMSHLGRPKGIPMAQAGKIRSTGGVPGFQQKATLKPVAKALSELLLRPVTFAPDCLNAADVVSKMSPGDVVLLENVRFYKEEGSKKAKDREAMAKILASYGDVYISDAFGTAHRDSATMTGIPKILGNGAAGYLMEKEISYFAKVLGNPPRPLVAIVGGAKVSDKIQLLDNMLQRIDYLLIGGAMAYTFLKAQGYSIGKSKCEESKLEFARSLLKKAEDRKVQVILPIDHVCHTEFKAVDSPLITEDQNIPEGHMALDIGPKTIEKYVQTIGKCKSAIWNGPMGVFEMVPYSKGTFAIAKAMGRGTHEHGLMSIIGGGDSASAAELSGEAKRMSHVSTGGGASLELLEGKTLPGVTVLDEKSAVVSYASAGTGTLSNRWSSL

Row | SMILES | outcome [1] | Potency [2] | Potency [3] | viability change [3] | outcome [4] | outcome [5] | outcome [6] | outcome [7] | Potency [8] | Potency [9] | Potency [10] | Potency [11] | outcome [12] | outcome [13] | outcome [14] | activation [15] | outcome [16] | Potency [17] | outcome [18]
1 | NC1=NCC2c3ccccc3Cc3ccccc3N12 (configuration not stated) | inactive | inactive | inactive | 6.37% | inactive | inactive | inactive | inactive | inactive | inactive | inactive | – | – | – | – | – | – | – | –
2 | c1cc(CN2CCCCC2)cc(OCCCNc2nc3ccccc3s2)c1 | inactive | inactive | inactive | -17% | inactive | inactive | inactive | inactive | inactive | – | – | inactive | inactive | inactive | – | – | – | – | –
3 | OC(CCN1CCCCC1)(c1ccccc1)C1CCCCC1 (configuration not stated) | inactive | inactive | inactive | -0.392% | inactive | inactive | inactive | inactive | inactive | – | – | inactive | – | – | inactive | – | – | – | –
4 | NC(=O)c1cn(Cc2c(F)cccc2F)nn1 | inactive | inactive | inactive | -8.96% | inactive | – | inactive | inactive | inactive | inactive | inactive | inactive | – | – | – | – | – | – | –
5 | CCCC(C(=O)OCCN(CC)CC)(c1ccccc1)c1ccccc1 | inactive | inactive | inactive | -7.4% | inactive | inactive | inactive | inactive | inactive | inactive | inactive | – | inactive | – | inactive | -7.5% (inactive) | – | – | –
6 | COC(=O)[C@H]1[C@H]2C[C@@H]3c4[nH]c5cc(OC)ccc5c4CCN3C[C@H]2C[C@@H](OC(=O)c2cc(OC)c(OC)c(OC)c2)[C@@H]1OC | inactive | inactive | – | – | inactive | – | inactive | inactive | – | inactive | inactive | 11.6 µM (active) | inactive | – | – | – | – | – | –
7 | CCN(CC)CCCN(c1ccccc1)C1Cc2ccccc2C1 | inactive | inactive | inactive | -6.42% | inactive | inactive | inactive | inactive | inactive | – | – | inactive | – | – | – | – | – | – | –
8 | CSc1ccc(C(=O)c2[nH]c(=O)[nH]c2C)cc1 | inactive | inactive | inactive | 0% | inactive | inactive | inactive | inactive | inactive | inactive | inactive | – | – | – | inactive | – | – | – | –
9 | CC(C)(Oc1ccc(CCNC(=O)c2ccc(Cl)cc2)cc1)C(=O)O | inactive | inactive | inactive | 5.14% | inactive | – | inactive | inactive | inactive | inactive | inactive | inactive | – | – | – | – | inactive | inactive | inactive
10 | CC(C)(C)c1ccc(C(=O)CCCN2CCC(OC(c3ccccc3)c3ccccc3)CC2)cc1 | inactive | inactive | inactive | -5.59% | inactive | inactive | inactive | inactive | – | inactive | inactive | – | – | – | – | – | – | – | –
11 | CC(=O)[C@@]1(O)CC[C@H]2[C@@H]3CCC4=CC(=O)CC[C@]4(C)[C@H]3CC[C@@]21C | inactive | inactive | – | – | inactive | inactive | inactive | inactive | inactive | inactive | inactive | inactive | – | – | – | – | – | – | –
12 | CCn1nc(C(=O)O)c(=O)c2cc3c(cc21)OCO3 | inactive | inactive | inactive | -1.17% | inactive | inactive | inactive | inactive | inactive | inactive | inactive | inactive | inactive | inactive | inactive | – | – | – | –
13 | CCOC(=O)C1=C(C)NC(C)=C(C(=O)OC)C1c1cccc(Cl)c1Cl (configuration not stated) | inactive | inactive | inactive | -3.98% | inactive | – | inactive | inactive | – | – | – | – | – | – | inactive | 1.12% (inactive) | – | – | –
14 | CC(C)[N+](C)(CCOC(=O)C1c2ccccc2Oc2ccccc21)C(C)C | inactive | inactive | inactive | -4.32% | inactive | – | inactive | inactive | inactive | inactive | inactive | – | inactive | – | inactive | 0.875% (inactive) | – | – | –
15 | COC(=O)C1=C(C)NC(C)=C(C(=O)OC(C)(C)CN(C)CCC(c2ccccc2)c2ccccc2)C1c1cccc([N+](=O)[O-])c1 (configuration not stated) | inactive | inactive | – | – | inactive | inactive | inactive | inactive | – | – | – | – | – | – | – | – | – | – | –
16 | CCCN(CCC)C(=O)C(CCC(=O)O)NC(=O)c1ccccc1 (configuration not stated) | – | inactive | inactive | -16.1% | inactive | inactive | inactive | inactive | inactive | inactive | inactive | inactive | – | – | inactive | 1.56% (inactive) | – | – | –
17 | NS(=O)(=O)c1cc2c(cc1Cl)NC(C1CC3C=CC1C3)NS2(=O)=O (configuration not stated) | – | inactive | inactive | 12.8% | inactive | – | inactive | inactive | inactive | inactive | inactive | inactive | – | – | inactive | -0.25% (inactive) | – | – | –
18 | C=CCc1ccccc1OCC(O)CNC(C)C (configuration not stated) | – | inactive | inactive | -7.73% | inactive | inactive | inactive | inactive | inactive | inactive | – | inactive | inactive | – | inactive | 0.312% (inactive) | – | – | –
19 | CCCNC(C)C(=O)Nc1ccccc1C (configuration not stated) | – | inactive | inactive | -6.89% | inactive | inactive | inactive | inactive | inactive | – | inactive | inactive | – | – | inactive | 1.5% (inactive) | – | – | –
20 | CCC(=O)c1ccc2c(c1)N(CCCN(C)C)c1ccccc1S2 | – | inactive | inactive | -14.9% | inactive | inactive | inactive | inactive | inactive | – | – | inactive | inactive | – | inactive | 1.56% (inactive) | – | – | –
21 | O=C1CC2(CCCC2)CC(=O)N1CCCCN1CCN(c2ncccn2)CC1 | – | inactive | – | – | inactive | inactive | inactive | inactive | inactive | inactive | inactive | inactive | inactive | inactive | inactive | 0.688% (inactive) | – | – | –
